The record followed here is PubChem BioAssay.

A short description of assay [1]: growth inhibition of DIPG glioma cells, dose response, cell-based, SU-DIPG-XVII, MIPE5.0, CellTiter-Glo, qHTS (AID 1347060).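 As to AC50: cells exposed to compound for 48 hours before viability readout.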 Conditions: SU-DIPG-XVII viability, CellTiter-Glo ATP luminescence.
Assay [2] in a line: growth inhibition of DIPG glioma cells, dose response, cell-based, JHH-DIPG-1, MIPE4.0, CellTiter-Glo, qHTS (AID 1347062; cut-off not given, nearly all actives have AC50 up to about 27 µM;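 as to AC50: cells exposed to compound for two days before readout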). Conditions: JHH-DIPG-1 viability, CellTiter-Glo ATP luminescence.
Assay [3] in a line: growth inhibition of DIPG glioma cells, dose response, cell-based, SU-DIPG-IV, MIPE4.0, CellTiter-Glo, qHTS (AID 1347063; cut-off not given, nearly all actives have AC50 up to about 30 µM;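 also: compound exposure lasted 48 hours before the viability readout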). The following applies: SU-DIPG-IV viability, CellTiter-Glo ATP luminescence.
Assay [4] can be described thus: growth inhibition of DIPG glioma cells, dose response, cell-based, SU-DIPG-XIII, MIPE5.0, CellTiter-Glo, qHTS (AID 1347064; cut-off not given, nearly all actives have AC50 up to about 23 µM;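 as to AC50: cells exposed to compound for 48 hours before the viability read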). Conditions: SU-DIPG-XIII viability, CellTiter-Glo ATP luminescence.
A short description of assay [5]: viability loss in pontine glioma line – cell-based, SU-DIPG-XXV, MIPE5.0, CellTiter-Glo, qHTS, dose response (AID 1347065).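 Also: cells exposed to compound for 48 hours before ATP readout.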 The following applies: CellTiter-Glo ATP luminescence.
The nature of assay [6]: JHH-DIPG-1 glioma cell viability, MIPE5.0 library, CellTiter-Glo luminescence, qHTS (AID 1347067).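 Also: cells exposed to compound for 48 hours before readout.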 The following applies: JHH-DIPG-1 glioma viability, CellTiter-Glo ATP luminescence.
The nature of assay [7]: SU-DIPG-XXV glioma cell viability, MIPE5.0 library, qHTS (AID 1347068; cut-off not given, nearly all actives have IC50 up to about 30 µM).
Assay [8] can be described thus: modifiers of HSF1 nuclear foci, imaging, Selleck Cancer Library (AID 1347162; in the data active = plate-normalised HSF1 focus index below about 0.46). The following applies: human cells, at 10 µM; SSMD: measured here: HSF1 foci SSMD mean; cell count: measured here: cell number; plate-normalised HSF1 focus index: stronger effect = lower value.
Assay [9] is described as follows: LFS_MB_P medulloblastoma growth inhibition, cell-based, chromothripsis tumors, cisplatin or BGB combos (AID 1671449; in the data active = inhibition above about 80%;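 also: cells exposed for 96 hours; 0% = vehicle DMSO and 100% = killing by high DMSO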). The following applies: LFS_MB_P medulloblastoma cells.
Assay [10] can be described thus: HDN33 neuroblastoma growth inhibition, cell-based, chromothripsis tumors, cisplatin or BGB combos (AID 1671450; in the data active = inhibition above about 80%;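 also: cells exposed to compound for four days; 0% = vehicle DMSO and 100% = cell killing by high DMSO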). The following applies: HDN33 neuroblastoma cells, stronger effect = higher value.
The nature of assay [11]: ICB984 medulloblastoma cell growth inhibition, synergistic combos for chromothripsis tumors, cisplatin or BGB combos (AID 1671451; call rule not given here;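 also: cells exposed for 96 hours before readout; 0% = vehicle DMSO and 100% = killing by high DMSO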). Conditions: ICB984 medulloblastoma cells, drug combinations, stronger effect = higher value.
Assay [12] in a line: HTB85 osteosarcoma cell growth inhibition, synergistic combos for chromothripsis tumors, BGB or cisplatin IC20 combos (AID 1671453; in the data active = inhibition above about 80%;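 also: cells exposed for 96 hours before readout; 0% = vehicle DMSO and 100% = high DMSO killing control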). Conditions: HTB85 osteosarcoma cells, drug combinations, stronger effect = higher value.
Assay [13] in a line: MDA-MB-436 breast carcinoma cell growth inhibition, synergistic combos for chromothripsis tumors, BGB or cisplatin combos (AID 1671458; call rule not given here;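 also: cells exposed for 96 hours; 0% = vehicle DMSO and 100% = killing by high DMSO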). The following applies: MDA-MB-436 breast carcinoma growth inhibition, drug combinations, stronger effect = higher value.
Assay [14] is described as follows: growth inhibition of BT084 medulloblastoma cells, cell-based, ICGC_MB145, cisplatin and BGB IC40 combos (AID 1671461; in the data active = inhibition above about 80%;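 also: cells exposed to drugs for 96 hours; 0% = vehicle DMSO and 100% = high DMSO full killing control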). The following applies: drug combinations, stronger effect = higher value.

Several values for one entry are separate records, joined by “and”; a condition that tells them apart may be missing. Identical values can stand only once. Records with an inconclusive call do not appear. The source holds several records for some structures; these can differ, active in one and inactive in another. Activity calls are given as the source filed them. Unless noted, the limit is not given here; nearly all actives have AC50 up to about 26 µM.

For `Cc1cc(OCCCS(C)(=O)=O)cc(C)c1-c1cccc(COc2ccc3c(c2)OC[C@H]3CC(=O)O)c1`, the compound was called inactive in assay [1], in [2], in [3], in assay [4], in [5] and in assay [6]. Moreover, the compound was classed as inactive in assay [7].

In the case of `CCN1CCN(c2ccc(Nc3cc(N(C)C(=O)Nc4c(Cl)c(OC)cc(OC)c4Cl)ncn3)cc2)CC1`, the AC50 in assay [1] is 0.235 µM (active); in assay [2], 23.5 µM (active); in assay [3], 33.2 µM (active); in [4], 0.332 µM (active); in assay [5], 0.209 µM (active); in [6] it was 8.33 µM (active).

For `Cc1[nH]c2ccccc2c1CCNCc1ccc(/C=C/C(=O)NO)cc1`, the AC50 was 1.18 µM (active) in assay [1]; 0.132 µM (active) in [2]; 0.332 µM (active) in assay [3]; 0.166 µM (active) in assay [4]; 0.148 µM (active) in assay [5]; 0.166 µM (active) in assay [6]. Moreover, the SSMD in assay [8] was -3.12. In [8], this compound returned a cell count of 7220. The plate-normalised HSF1 focus index in assay [8] is 0.803 (inactive). For the same compound, the inhibition is 42% (inactive) and 87.2% (active) in assay [9] (at 0.5 µM, stronger effect = higher value); -5.26% and -19.1% in assay [9] (measured here: combination with BGB IC20, at 0.005 µM); -17.3% and -29% in assay [9] (measured here: combination with BGB IC40, at 0.005 µM); -6.97% and -48.6% in [9] (measured here: combination with BGB IC40, at 0.05 µM); 84.3% and 119% in assay [9] (measured here: combination with cisplatin, at 0.5 µM, stronger effect = higher value); 120% and 116% in [9] (measured here: combination with cisplatin, at 5 µM, stronger effect = higher value). The inhibition is 99.9% and 99.7% in assay [10] (BGB combo, at 5 µM); 99.7% (active) and 60.8% (inactive) in [10] (at 0.5 µM); 99.9% and 100% in [10] (cisplatin combo, at 5 µM); 99.5% and 57.1% in assay [10] (measured here: with BGB IC20 combination, at 0.5 µM); 99.8% and 58.2% in [10] (measured here: with cisplatin IC20 combination, at 0.5 µM); 99.9% in [10] (single agent, at 5 µM). The inhibition was 86.9% and 15.5% in assay [11] (BGB IC20 combo, at 0.005 µM); 98.3% and 28.4% in assay [11] (BGB IC40 combo, at 0.005 µM); 99.9% and 97.7% in assay [11] (BGB IC40 combo, at 0.05 µM); -9.68% (inactive) and -7.76% (inactive) in assay [11] (at 0.5 µM); 99.9% and 97.7% in [11] (cisplatin combo, at 0.05 µM); -13.7% and 4.07% in assay [11] (cisplatin combo, at 0.5 µM). Also, the inhibition in assay [11] (cisplatin combo, at 5 µM) is 25.1% and -22.1%; in assay [11] (measured here: 5 uM single agent, at 5 µM) it was 26.1% and 8.36%; in [12] (at 0.5 µM) it was 99.9% (active) and 73.4% (inactive); in assay [12] (measured here: with BGB IC20, at 0.5 µM) it was 100% and 62.5%; in assay [12] (measured here: with BGB IC20, at 5 µM), 99.9% and 99.8%; in [12] (measured here: with cisplatin IC20, at 0.5 µM), 100% and 90.3%. Besides, the inhibition in assay [12] (measured here: with cisplatin IC20, at 5 µM) was 100%; in assay [12] (single agent, at 5 µM) it was 99.9% and 100%; in assay [13] (at 0.5 µM), 68.6% (inactive) and 35.2% (inactive); in assay [13] (measured here: BGB combination, at 0.5 µM), 60.4% and 26.7%; in [13] (measured here: BGB combination, at 5 µM), 70.3% and 56.2%; in assay [13] (measured here: cisplatin combination, at 0.5 µM), 66.3% and 33.8%. The inhibition in assay [13] (measured here: cisplatin combination, at 5 µM) was 80.8% and 74.3%; in assay [14] (at 0.5 µM), 90.4% (active) and 65.9% (inactive); in assay [14] (cisplatin combination, at 0.5 µM), 101% and 78.2%; in [14] (cisplatin combination, at 5 µM), 102% and 105%; in [14] (measured here: BGB IC40 combination 0.05 uM, at 0.05 µM), 52.7% and 3.36%; in assay [14] (single agent, at 5 µM) it was 109% and 106%.
